Compound activity deposited in PubChem by several laboratories.
Calb FLC: C. albicans growth modulation with fluconazole; growth inhibition, % (concentration not given with the values); 300,000 tested, 0.57% active; C. albicans CaCi-2 (fluconazole-resistant clinical isolate) + fluconazole, Alamar Blue growth, 48 h;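 active = growth inhibition above about 58% in most replicates, limit read from the data, passing the limit was not always enough; inconclusive = exactly half the replicates above a set limit; inactive = most replicates below a set limit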;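 also: all wells also contain fluconazole at 8 µg/ml as a sub-toxic cotreatment; 0% = median of DMSO wells and 100% = median of geldanamycin control wells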
Cardio protect: modulators protecting cardiomyocytes from myocardial damage | 360,000 tested, 0.63% active | AID 588492 | protection from H2O2 cell death, % at 20 µM | H9c2 cardiomyocytes, H2O2 injury protection, ATPLite, 2 h;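 active = compounds giving at least 50% protection of heart cells from peroxide-induced death in the single-dose screen, raw or plate-pattern-corrected value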;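 also: 0% = DMSO wells with peroxide and 100% = DMSO wells without peroxide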
PHOSPHO1 inh: PHOSPHO1 (human) inhibition. recombinant PHOSPHO1, absorbance phosphatase assay. inhibition, % at 13.3 µM. 290,000 tested, 1.1% active. AID 1565; in the data active = inhibition above about 60%
Target sequence (Q8TCT1 whole entry, looked up): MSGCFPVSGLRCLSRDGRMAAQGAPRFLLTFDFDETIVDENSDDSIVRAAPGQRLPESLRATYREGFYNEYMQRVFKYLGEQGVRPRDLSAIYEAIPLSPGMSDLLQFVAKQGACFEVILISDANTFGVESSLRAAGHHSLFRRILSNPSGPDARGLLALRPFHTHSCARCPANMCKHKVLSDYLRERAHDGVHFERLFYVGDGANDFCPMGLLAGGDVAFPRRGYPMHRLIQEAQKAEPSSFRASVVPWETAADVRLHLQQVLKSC
Cl transport mod: modulators of human KCC2 chloride dependent transport; 190,000 tested, 2.2% active; B-score of Tl+ flux slope (higher = more flux/activation; lower = inhibition) at 10 µM; KCC2 cells, thallium flux FluoZin-2 fluorescence;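 active = thallium flux slope and its plate-corrected score both differing from the plate sample mean at a set confidence after two filtering rounds, in either direction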;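 also: slope of fluorescence scaled to starting intensity during 10 to 20 s after thallium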
Efflux pump inh: blocks antifungal efflux pumps in multiplex yeast assay. S. cerevisiae Candida pump triplex, Nile Red efflux. inhibition, % at 10 µM. 330,000 tested, 0.44% active. AID 485275;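 active = plate passing quality check with inhibition over a set limit, or well fluorescence over plate mean plus 4 SD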;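 also: Nile Red retained in pooled yeast measured as flow cytometry median fluorescence; 0% = buffer negative control and 100% = Enniatin B positive control; higher means more Nile Red kept so more efflux inhibition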
KCC2 sec1: confirmation of human KCC2 transport modulators; shares compounds with Cl transport mod; HEK293-KCC2, thallium flux, FluoZin2 fluorescence; stronger effect = higher value; normalised thallium flux (F/F0 slope) at 10 µM; 3,700 tested, 15% active;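 active = thallium flux slope above the same plate's solvent-only control mean plus 3 SD; inconclusive = the two replicate wells disagree; inactive = no significant difference from solvent-only control wells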
KCC2 bumet counter: thallium flux despite bumetanide block in KCC2 cells, secondary assay 3; shares compounds with Cl transport mod; HEK293-KCC2 + bumetanide/ouabain, thallium flux FluoZin2; stronger effect = higher value; normalized thallium flux at 10 µM; 3,700 tested, 49% active; AID 1714;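 active = thallium entry rate above the same plate's blocked-transporter control wells by more than 3 SD; inconclusive = the two repeat wells disagree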;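 also: raw slope of fluorescence over initial fluorescence between 10 and 20 s after thallium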
KCC2 secondary2: confirmation of human KCC2 transport modulators; 3,700 tested, 23% active; normalized thallium flux at 10 µM; shares compounds with Cl transport mod; AID 1715; HEK293-KCC2, thallium flux FluoZin2 fluorescence; actives lie on both sides; F/F0 rise rate, 10–20 s post-thallium;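 active = thallium flux slope more than 3 SD above or below the plate's solvent-only control mean, mostly below; inconclusive = the two repeat wells disagreed; inactive = no significant shift from solvent-only controls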;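 also: raw slope with 0.1% DMSO as baseline and bumetanide as block control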
HEK293 Tl flux: parental HEK flux effect, counter-screen. shares compounds with Cl transport mod. HEK293 parental cells, thallium flux FluoZin2, ouabain; baseline-ratio fluorescence slope, 10–20 s after thallium. thallium flux rate (normalised fluorescence) at 10 µM. 3,700 tested, 46% active. AID 1716;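 active = thallium flux rate significantly above the same plate's solvent-only control wells, beyond their mean plus 3 SD; inconclusive = the two replicate wells gave conflicting results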
KCC2 ouabain: modulates human KCC2 on retest with ouabain. shares compounds with Cl transport mod. HEK293-KCC2, thallium flux FluoZin2 fluorescence; bidirectional: low = inhibitor, high = activator. raw Tl+ flux slope (below DMSO = inhibition, above = activation) at 10 µM. 3,700 tested, 48% active. AID 1717;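 active = thallium flux slope beyond 3 SD from same-plate DMSO control mean in most replicates, usually higher, sometimes lower; inconclusive = repeat tests gave conflicting results; inactive = no significant difference from controls in most replicates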;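 also: slope of initial-normalized fluorescence between seconds 10 and 20 after thallium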
HEK counter2: acts in parental HEK cells, second KCC2 counter-screen | shares compounds with Cl transport mod | 3,700 tested, 33% active | thallium flux slope at 10 µM | AID 1718 | HEK293 parental, thallium flux FluoZin-2 fluorescence slope;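 active = thallium flux slope above the same plate's solvent-control mean plus 3 SD in both duplicate wells; inconclusive = duplicate wells that disagreed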;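 also: run without ouabain in cells lacking the KCC2 cotransporter; slope of fluorescence scaled to its starting value between 10 and 20 s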
Starred values were filed as active, the others as inactive; u = inconclusive; x = not tested or not shown. Sampled rows, rich in hits. Any-hit rate of the full collection: about 3.3%.

SMILES | Calb FLC | Cardio protect | PHOSPHO1 inh | Cl transport mod | Efflux pump inh | KCC2 sec1 | KCC2 bumet counter | KCC2 secondary2 | HEK293 Tl flux | KCC2 ouabain | HEK counter2
O=C(/C=C/c1cccs1)Nc1scc(-c2ccccc2)c1C(=O)O | 0.3 | -18.9 | -21.2 | -4.23* | x | 0.00804 | u | 0.0208* | 0.00805 | 0.0135* | 0.00999
CC(=O)OCC1OC(OC(C)=O)C(NC(=O)Cc2ccccc2)C(OC(C)=O)C1OC(C)=O (centres undefined) | 4.6 | -2.6 | 1.2 | -0.554 | -0.1 | x | x | x | x | x | x
COC(=O)c1cnc(NNC(=O)c2ccc([N+](=O)[O-])cc2)nc1C(F)(F)F | -3.0 | 0.6 | 43.0 | 3.51* | -0.1 | 0.00921 | 0.0109* | 0.0324 | u | 0.0212 | 0.0115
Cc1ccc(F)c(NC(=O)c2c(-c3ccccc3)noc2C)c1 | 3.6 | -1.6 | 18.5 | x | -0.3 | x | x | x | x | x | x
CCOC(=O)C1=C(Cc2ccc(OC)cc2)C(=O)c2ccccc2C1=O | x | -20.5 | 71.2* | 6.57* | x | 0.00756 | 0.00824* | 0.0305 | 0.0113* | 0.0183 | u
O=[N+]([O-])c1ccc(Cc2cncc(O)c2)cc1 | 7.3 | -0.2 | 29.2 | x | -0.1 | x | x | x | x | x | x
CC(=O)Nc1cc(C(=O)N(C)Cc2ccccc2)ccc1S(=O)(=O)c1ccc(C)cc1 | -3.7 | -4.6 | 50.7 | x | 0.2 | x | x | x | x | x | x
CC/C(Cc1ccccc1)=N/NC(=O)c1cccc(Br)c1 | -2.2 | 18.7 | 9.3 | 9.18* | -0.1 | 0.00718 | 0.0102* | 0.0312 | 0.0157* | 0.0222 | 0.0147*
Cc1nn(-c2ccccc2)c(C)c1/C=N/NC(=O)c1cc(C2CC2)[nH]n1 | 3.5 | 60.5* | 4.7 | x | 0.1 | 0.0075 | 0.00465 | 0.0263 | 0.00711 | 0.0147* | 0.00881
Cc1cc(-c2nc3ncccc3o2)ccc1NC(=S)NC(=O)c1ccco1 | 12.6 | -6.2 | 11.9 | 10.3* | -0.4 | 0.0129* | 0.0403* | 0.036 | 0.0346* | 0.0351* | 0.0164*
CCOC(=O)[C@@H]1CSCCS(=O)(=O)N1Cc1ccccc1Br | x | -3.5 | x | x | x | x | x | x | x | x | x
COc1ccc(-c2nnc(NC(=O)c3cc(Cl)ccc3Cl)o2)cc1 | 83.3* | 15.7 | 4.3 | 22.7* | 0.0 | 0.00717 | 0.0549* | 0.0444* | 0.0388* | 0.0497* | 0.0314*
Cn1nccc1C(=O)OCC(=O)Nc1nc(-c2ccccc2)cs1 | -9.3 | 16.1 | -3.5 | -5.33* | -0.1 | 0.0159 | 0.00492 | 0.0222* | 0.00761 | 0.0149 | 0.0105
CC(C)C[C@H]1CN=C(Nc2ccccc2)N1CCCC1CCCC1 | -20.5 | -13.8 | 4.0 | x | 0.1 | x | x | x | x | x | x
CC(O)CC(C(=O)NNc1ccccc1)C(=O)NNc1ccccc1 (centres undefined) | u | -3.7 | -30.3 | -0.0168 | 0.1 | x | x | x | x | x | x
CCN(Cc1ccccc1)C(=O)c1cc(COc2c(F)cccc2F)on1 | 0.1 | -6.9 | -12.5 | -4.68* | 0.2 | 0.00613 | 0.00452 | 0.0314 | 0.00659 | 0.0143* | u
Cc1c(N2C(=O)/C(=C\c3ccccc3O)SC2=S)c(=O)n(-c2ccccc2)n1C | 1.6 | 6.3 | -60.9 | 51.9* | -0.1 | 0.027* | 0.0625* | 0.0679* | 0.0678* | 0.0626* | 0.0636*
O=[N+]([O-])c1ccc(NC(=S)NCCc2ccccc2)cc1 | -28.1 | -14.1 | -21.2 | -4.8 | -0.3 | x | x | x | x | x | x
CCOc1ccc(C(CC(=O)O)NC(=O)C(Sc2ccccc2)c2ccccc2)cc1 (centres undefined) | 20.4 | 0.2 | -3.9 | -3.97* | 0.0 | 0.00684 | u | 0.023* | 0.00841 | u | 0.0117
COc1ccc(CN(C)CC(=O)NCC(=O)Nc2c(C)cccc2C)cc1 | x | -0.2 | x | x | 0.7 | x | x | x | x | x | x
COc1ccc(NC(=O)CN2CCN(CC(=O)Nc3ccc(F)cc3F)CC2)cc1 | -1.2 | -6.9 | 22.9 | x | x | x | x | x | x | x | x
CN(CCCn1c(=S)[nH]c2ncccc2c1=O)Cc1ccccc1 | -5.0 | 0.6 | 20.5 | 14.8* | 0.1 | u | 0.057* | 0.0362 | 0.0222* | 0.0566* | 0.0138*
CCC1(c2ccccc2)NC(=S)N(c2ccc(C)c(C)c2)N1 (centres undefined) | -14.8 | -0.3 | 21.3 | 41.8* | 0.2 | 0.0422* | 0.106* | 0.0382 | 0.0553* | 0.0595* | 0.0171*
CCN(CC)C(=O)Oc1ccc(Cl)c2cccnc12 | -2.8 | 5.0 | 16.1 | 0.000462 | 0.1 | x | x | x | x | x | x
CCCC(c1nnnn1CC1CCCO1)N1CCN(c2nc3ccccc3s2)CC1 (centres undefined) | -3.7 | -1.9 | 2.9 | -3.79* | 0.0 | 0.0063 | 0.00404 | 0.0274 | 0.00681 | 0.0133* | 0.00893
SMILES | Calb FLC | Cardio protect | PHOSPHO1 inh | Cl transport mod | Efflux pump inh | KCC2 sec1 | KCC2 bumet counter | KCC2 secondary2 | HEK293 Tl flux | KCC2 ouabain | HEK counter2
O=C(NC1=NCCS1)c1ccccc1OCc1ccccc1Cl | 10.1 | 4.1 | -10.2 | -0.974 | 0.5 | x | x | x | x | x | x
NC(=S)N/N=C/c1ccc(-c2ccccc2)o1 | 8.8 | 11.4 | -25.3 | 1.69 | 0.0 | x | x | x | x | x | x
Cc1cc(=O)[nH]c(SCC(=O)Nc2nnc(SCc3ccccc3)s2)n1 | 33.1 | -3.6 | -31.1 | -4.79* | -0.3 | 0.00513 | 0.00464 | 0.0248* | 0.00481* | 0.0146* | 0.00829*
Cc1ccc2c(c1)C1CN(C)CCC1N2C(=S)NC(=O)c1ccc(Cl)cc1Cl (centres undefined) | -11.0 | 6.5 | 0.1 | 61.4* | 0.0 | 0.0233* | 0.106* | 0.0301 | 0.0319* | 0.0606* | 0.0127*
COc1ccc(/C=C2\SC(=O)N(CC(=O)NN3CCN(C)CC3)C2=O)cc1OC | 6.0 | -3.2 | 33.4 | 0.0022 | -0.1 | x | x | x | x | x | x
COc1cc2c(cc1OC)C(c1ccccc1)NCC2 (centres undefined) | -6.9 | 1.6 | 18.4 | x | 0.1 | x | x | x | x | x | x
c1ccc(CSc2nnc(-c3ccccc3)c(-c3ccccc3)n2)cc1 | 12.1 | -4.8 | x | x | -0.1 | x | x | x | x | x | x
O=C(c1cc(-c2cccs2)nn1-c1ccccc1)N1CCN(S(=O)(=O)c2ccccc2)CC1 | 12.4 | 2.1 | x | x | -0.1 | x | x | x | x | x | x
O=C(NC(=S)Nc1cccc(O)c1)C12CC3CC(CC(C3)C1)C2 | x | -21.2 | x | x | x | x | x | x | x | x | x
CC(C)(C)Nc1nc(OCC(F)(F)F)nc(OCC(F)(F)F)n1 | 2.4 | -12.4 | 16.5 | -2.76* | -0.1 | 0.00756 | 0.00695 | 0.0263 | 0.00672 | 0.0149* | 0.0101
CCN(CC)S(=O)(=O)c1ccc(N2CCOCC2)c(NC(=O)c2cccc3c(=O)c(C)c(-c4ccccc4)oc23)c1 | -3.3 | 44.9 | x | x | 0.0 | x | x | x | x | x | x
O=c1[nH]c(C2CCN(S(=O)(=O)c3ccccc3)CC2)nc2c1nnn2Cc1ccc2c(c1)OCCO2 | -2.3 | -5.3 | 12.6 | x | -0.2 | x | x | x | x | x | x
